In the assay the target is Genome polyprotein (Dengue virus type 2 (strain 16681-PDK53)) (UniProt P29991). As to the kind of experiment: flavivirus cap methylation enzyme inhibition – biochemical, confirmation dose response, primary screen (AID 588689). The settings on record: Dengue-2 NS5 methyltransferase capping enzyme assay, at 25 µM, stronger effect = higher value.

Among all 340,000 compounds or so, about 1,000 (0.29%) were called active. Rule as the data show it: inconclusive = inhibition above about 29% without an active follow-up result; inactive = below that. A selection follows. Results with a measured potency or affinity are listed apart.

Sequence of Genome polyprotein (Dengue virus type 2 (strain 16681-PDK53)) (P29991 whole entry, looked up): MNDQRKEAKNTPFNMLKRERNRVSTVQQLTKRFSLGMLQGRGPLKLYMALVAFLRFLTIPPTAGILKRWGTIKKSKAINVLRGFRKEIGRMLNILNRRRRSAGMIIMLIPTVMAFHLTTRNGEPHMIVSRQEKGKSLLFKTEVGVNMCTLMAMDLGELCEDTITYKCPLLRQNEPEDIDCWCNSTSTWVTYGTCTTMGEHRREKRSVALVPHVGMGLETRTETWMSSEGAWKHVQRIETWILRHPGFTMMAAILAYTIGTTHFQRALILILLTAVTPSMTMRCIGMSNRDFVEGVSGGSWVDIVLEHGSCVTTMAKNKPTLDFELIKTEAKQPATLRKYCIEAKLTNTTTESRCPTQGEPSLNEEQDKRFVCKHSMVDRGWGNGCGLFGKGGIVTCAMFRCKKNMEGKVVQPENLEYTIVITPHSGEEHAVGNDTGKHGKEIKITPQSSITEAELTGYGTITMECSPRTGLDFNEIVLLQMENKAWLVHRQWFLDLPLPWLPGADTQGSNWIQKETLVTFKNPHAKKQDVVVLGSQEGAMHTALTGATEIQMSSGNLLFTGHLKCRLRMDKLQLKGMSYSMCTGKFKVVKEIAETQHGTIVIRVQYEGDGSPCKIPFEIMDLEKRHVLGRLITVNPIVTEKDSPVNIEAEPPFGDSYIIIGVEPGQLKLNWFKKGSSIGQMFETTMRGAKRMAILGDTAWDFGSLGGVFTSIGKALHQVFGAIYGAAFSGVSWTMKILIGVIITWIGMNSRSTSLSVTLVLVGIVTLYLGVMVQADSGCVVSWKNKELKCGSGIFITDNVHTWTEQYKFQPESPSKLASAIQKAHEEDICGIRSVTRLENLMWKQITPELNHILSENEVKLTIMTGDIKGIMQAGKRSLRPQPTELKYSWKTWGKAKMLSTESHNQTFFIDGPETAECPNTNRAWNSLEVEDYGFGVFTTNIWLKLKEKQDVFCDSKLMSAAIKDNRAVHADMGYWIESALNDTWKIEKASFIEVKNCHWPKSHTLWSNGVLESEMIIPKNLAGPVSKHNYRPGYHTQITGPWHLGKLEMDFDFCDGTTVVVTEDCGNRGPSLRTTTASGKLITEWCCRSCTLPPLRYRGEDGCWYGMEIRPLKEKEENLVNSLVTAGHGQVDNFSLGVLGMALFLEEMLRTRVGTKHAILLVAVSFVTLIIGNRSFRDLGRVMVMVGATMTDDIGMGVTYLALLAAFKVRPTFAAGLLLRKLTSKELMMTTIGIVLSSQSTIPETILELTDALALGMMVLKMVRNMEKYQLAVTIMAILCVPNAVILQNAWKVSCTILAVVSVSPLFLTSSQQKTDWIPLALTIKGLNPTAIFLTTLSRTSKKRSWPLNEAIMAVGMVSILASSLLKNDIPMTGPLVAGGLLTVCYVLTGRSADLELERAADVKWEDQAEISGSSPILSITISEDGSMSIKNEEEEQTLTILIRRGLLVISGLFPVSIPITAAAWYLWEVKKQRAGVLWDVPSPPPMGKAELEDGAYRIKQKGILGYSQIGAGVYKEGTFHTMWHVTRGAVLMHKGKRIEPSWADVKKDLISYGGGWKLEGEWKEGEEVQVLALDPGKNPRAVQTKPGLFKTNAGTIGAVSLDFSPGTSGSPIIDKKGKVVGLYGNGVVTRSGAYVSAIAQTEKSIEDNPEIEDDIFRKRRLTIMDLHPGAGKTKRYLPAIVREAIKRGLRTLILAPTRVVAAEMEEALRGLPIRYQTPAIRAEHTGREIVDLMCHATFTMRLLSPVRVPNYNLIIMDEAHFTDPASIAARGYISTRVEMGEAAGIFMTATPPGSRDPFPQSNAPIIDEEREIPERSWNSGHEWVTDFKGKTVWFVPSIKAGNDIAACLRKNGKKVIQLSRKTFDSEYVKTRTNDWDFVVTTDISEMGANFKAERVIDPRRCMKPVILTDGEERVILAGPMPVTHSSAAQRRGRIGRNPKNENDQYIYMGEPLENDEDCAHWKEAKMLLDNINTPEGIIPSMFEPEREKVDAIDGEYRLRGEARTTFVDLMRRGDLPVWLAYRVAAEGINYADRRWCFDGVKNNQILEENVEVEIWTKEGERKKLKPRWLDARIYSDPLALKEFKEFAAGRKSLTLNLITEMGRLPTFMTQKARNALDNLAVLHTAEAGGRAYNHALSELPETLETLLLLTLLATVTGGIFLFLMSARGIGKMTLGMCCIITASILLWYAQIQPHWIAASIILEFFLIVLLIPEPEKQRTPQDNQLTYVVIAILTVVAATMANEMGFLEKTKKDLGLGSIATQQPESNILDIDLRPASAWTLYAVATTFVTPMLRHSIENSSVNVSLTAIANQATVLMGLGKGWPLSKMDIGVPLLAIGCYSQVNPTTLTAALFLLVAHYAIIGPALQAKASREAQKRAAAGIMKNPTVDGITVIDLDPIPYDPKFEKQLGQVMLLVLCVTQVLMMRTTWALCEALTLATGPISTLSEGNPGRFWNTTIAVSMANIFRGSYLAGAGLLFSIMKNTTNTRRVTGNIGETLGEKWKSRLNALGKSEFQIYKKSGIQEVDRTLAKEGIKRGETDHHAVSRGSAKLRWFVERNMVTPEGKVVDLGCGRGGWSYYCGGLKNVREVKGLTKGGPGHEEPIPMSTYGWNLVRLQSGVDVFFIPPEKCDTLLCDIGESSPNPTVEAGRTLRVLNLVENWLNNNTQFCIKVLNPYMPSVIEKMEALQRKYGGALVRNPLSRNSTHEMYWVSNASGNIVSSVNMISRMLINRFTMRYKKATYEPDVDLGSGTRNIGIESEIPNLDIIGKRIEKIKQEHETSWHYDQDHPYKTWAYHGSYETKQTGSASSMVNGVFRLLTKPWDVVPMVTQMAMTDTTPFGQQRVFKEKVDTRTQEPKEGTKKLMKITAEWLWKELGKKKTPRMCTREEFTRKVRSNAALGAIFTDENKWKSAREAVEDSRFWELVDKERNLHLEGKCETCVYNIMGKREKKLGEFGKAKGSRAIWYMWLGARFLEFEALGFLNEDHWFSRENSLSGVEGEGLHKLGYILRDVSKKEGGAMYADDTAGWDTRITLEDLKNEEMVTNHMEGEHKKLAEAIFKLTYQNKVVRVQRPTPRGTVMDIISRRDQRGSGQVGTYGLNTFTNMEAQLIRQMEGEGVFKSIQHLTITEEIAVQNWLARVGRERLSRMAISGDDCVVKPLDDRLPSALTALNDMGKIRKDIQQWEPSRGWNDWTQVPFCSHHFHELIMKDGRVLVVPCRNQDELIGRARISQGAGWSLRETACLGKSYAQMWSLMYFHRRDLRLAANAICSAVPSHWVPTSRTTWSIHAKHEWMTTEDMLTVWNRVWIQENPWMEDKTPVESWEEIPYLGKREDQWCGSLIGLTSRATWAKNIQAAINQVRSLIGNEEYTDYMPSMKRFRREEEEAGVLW

With `CC1(C)C2CCC1(CS(=O)(=O)NCc1ccc(C(F)(F)F)cc1)C(=O)C2` (configuration not stated), the inhibition was -2.61% (inactive). Same read-out and setting: the same measure for `CCOC(=O)N1CCN(Cc2nc3ccc([N+](=O)[O-])cc3c(=O)n2-c2ccc(OC)cc2OC)CC1`: -7.83% (inactive); for `Cc1ccc(C2(C)NC(=O)N(CC(=O)NNC(=O)c3cc(C)oc3C)C2=O)cc1` (configuration not stated): -2.16% (inactive); for `CC1CC1C(=O)N(C)CC(=O)Nc1ccccc1Br` (configuration not stated): -5.16% (inactive). Same read-out and setting: under `Cc1cc(C(=O)OC(C)C(=O)NC2CCCCC2)c(C)o1` (configuration not stated) stands 3.67% (inactive). Consider `O=C(NC1CC2CCCC(C1)N2CC(=O)N1CCCc2ccccc21)C1CCCCC1` (configuration not stated), for which the inhibition was -6.56% (inactive). Still for that read-out and setting: the same measure for `Cc1cccc(-n2cnc3sc(C)c(C)c3c2=O)c1`: 3.09% (inactive); for `COc1cc(/C=C2/NC(=O)NC2=O)cc(Br)c1OCc1ccc(C(=O)O)cc1`: -4.44% (inactive). Take `COC(=O)c1ccc(COc2ccc(/C=N/Nc3cccc(C(=O)O)c3)cc2)cc1`: the inhibition is 8.5% (inactive). Still for that read-out and setting: under `O=C(O)c1ccc(COc2ccc(CO)cc2Cl)cc1` stands -1.37% (inactive). On the same count and under the same terms, under `O=C1NC(=S)N/C1=C\c1ccccc1OCc1ccc(C(=O)O)cc1` stands -6.96% (inactive); under `COC(=O)c1ccc(COc2ccccc2/C=N/NS(=O)(=O)c2ccccc2)cc1`, -8.06% (inactive). Consider `C=CCc1cc(C=O)cc(OC)c1OCc1ccc(C(=O)O)cc1`, for which the inhibition is -5.83% (inactive). As for `CN1C(=O)S/C(=C\c2ccccc2OCc2ccc(C(=O)O)cc2)C1=O`, the inhibition is 2.95% (inactive). As for `O=C(O)c1ccc(COc2ccccc2/C=C2/NC(=O)N(c3cccc(Cl)c3)C2=O)cc1`, the inhibition is 6.55% (inactive). Take `Cc1cccc(C(=O)OCC(=O)Nc2c(C)n(C)n(-c3ccccc3)c2=O)c1O`: the inhibition was -4.38% (inactive).

In the case of `N#Cc1ccc(NC(=O)c2sc3cc(C(F)(F)F)cnc3c2-c2cccs2)cc1`, the inhibition was -3.46% (inactive). The same measure, in the same setting: the same measure for `CC(C)CN(C(=O)c1ccc(N2CCCC2=O)cc1)C1CCS(=O)(=O)C1` (configuration not stated): 2.16% (inactive); for `COc1ccc(N(C(=O)c2ccco2)C(C(=O)NC2CCCC2)c2ccc(OC)c(OC)c2)cc1` (configuration not stated): -4.04% (inactive); for `N#Cc1ccc2ccn(CC(=O)NCc3ccco3)c2c1`: -5.46% (inactive). Still for that read-out and setting: the same measure for `O=C(CCn1cnc2ccccc2c1=O)Nc1ccc(Cl)c(Cl)c1`: 1.31% (inactive); for `COc1cccc(/C=N/Nc2ccc([N+](=O)[O-])cc2)c1O`: -38.8% (inactive).

For `O=C(COc1ccccc1/C=C\c1nc(O)c([N+](=O)[O-])c(=O)[nH]1)Nc1ccccc1`, the inhibition is 2.19% (inactive).

On to `CCOc1ccccc1/C=C\c1nc(O)c([N+](=O)[O-])c(=O)[nH]1`, for which the inhibition is 5.29% (inactive). On the same count and under the same terms, the same measure for `COc1cccc(/C=C/c2ccccn2)c1O`: -0.77% (inactive); for `CCCCCCSc1cc(-c2nc3cc(C)ccn3c2NC2CCCCC2)ccc1OC`: -8.81% (inactive); for `O=C(c1ccc(Cn2c(=O)[nH]c3ccsc3c2=O)cc1)N1CCN(c2ccccc2)CC1`: -1.16% (inactive). As for `COc1ccc(CN(C)C(=O)c2cccc(NS(=O)(=O)c3ccccc3)c2)c(OC)c1`, the inhibition was 0.32% (inactive). As to `O=C(CN(c1ccc(F)cc1)S(=O)(=O)c1ccccc1)NC1CCCCCC1`, the inhibition was 0% (inactive). Regarding `Cc1ccc(/C=C/c2nc3sc(C(=O)O)c(C)c3c(=O)[nH]2)cc1[N+](=O)[O-]`, the inhibition is -2.44% (inactive).

For `COc1cccc(CNC(=O)Cn2ccc3cc(S(=O)(=O)N4CCCC4)ccc32)c1`, the inhibition is -0.45% (inactive). The same measure, in the same setting: under `COc1ccc(N(C(=O)Cn2nnc(-c3ccc(Cl)cc3)n2)C(C(=O)NCC2CCCO2)c2ccncc2)cc1` (configuration not stated) stands -2.22% (inactive).

With `COc1ccc(/C=N/NC(=O)c2nn(-c3ccc(Cl)cc3)c(=O)c3c(N)scc23)cc1`, the inhibition is 65.9% (inactive). For the same compound, where the note is “measured here: pilot screen replicate inhibition”, the inhibition was found to be 10.3%. Regarding `CCOC(=O)c1nn(-c2ccc(C)cc2)c(=O)c2c(N)scc12`, the inhibition is 12.4% (inactive). Still for that read-out and setting: the same measure for `CCOC(=O)c1nn(-c2ccccc2)c(=O)c2c(N)scc12`: 7.81% (inactive). The same measure, in the same setting: under `COc1ccc(/C=N/NC(=O)c2nn(-c3ccccc3)c(=O)c3c(N)scc23)cc1` stands 50% (inactive); under `Cc1ccc2c(c1)NC(=O)c1cccnc1N2`, -0.54% (inactive); under `Cc1nnc(SC(C)C(=O)N(C)C2CCCCC2)n1N` (configuration not stated), -0.37% (inactive). For the compound `CCOc1cc(C(=O)NCCC(=O)N2CCC3(CC2)NCCc2[nH]cnc23)cc(OCC)c1OCC`, the inhibition was -6.21% (inactive). Same read-out and setting: under `CCCCN1CC[C@H]2C=CC[C@@H](C(=O)N3CCN(c4ccccc4)CC3)[C@H]2C1=O` stands -5.46% (inactive); under `Cc1ccc(-n2nc(CN3CCOCC3)c(-c3ccccc3)c2N)cc1Cl`, -2.18% (inactive); under `O=Cc1cc(N=Nc2ccc(S(=O)(=O)O)cc2)ccc1O`, 14.6% (inactive). The same measure, in the same setting: the same measure for `O=Cc1cc(N=Nc2ccccc2Cl)ccc1O`: 11.1% (inactive); for `COc1ccc(/C=C2/C(=O)N(c3c(F)c(F)c(F)c(F)c3F)N=C2C)cc1`: 27.1% (inactive); for `CCOC(=O)c1sc(Nc2ccc(OCC)cc2)nc1C`: -9.95% (inactive). On the same count and under the same terms, under `Cc1ccc(NC(=C(C#N)C#N)c2ccccc2)cc1` stands 6.86% (inactive).

Regarding `O=C1C(=O)N(CCCn2ccnc2)C(c2ccc([N+](=O)[O-])cc2)/C1=C(\O)c1ccc2c(c1)OCCO2` (configuration not stated), the inhibition was -1.86% (inactive). On the same count and under the same terms, the same measure for `O=C(C[C@@H]1C/C=C\C[C@H](Cc2ccc(F)cc2)C(=O)OCCNC1=O)N[C@H](CO)Cc1ccccc1`: -4.01% (inactive); for `O=[N+]([O-])c1cc(Br)cc(C=Nc2ccc3c(c2)OCO3)c1O`: 17.9% (inactive); for `O=[N+]([O-])c1ccc(O)c(C=Nc2ccc3c(c2)OCCO3)c1`: 2.55% (inactive). On to `O=C(O)c1ccc(NC2OC[C@@H](O)[C@H](O)[C@H]2O)cc1` (some centres not stated), for which the inhibition was 1.47% (inactive). The same measure, in the same setting: the same measure for `CC(=O)Nc1ccc(S(=O)(=O)NC2CC(=O)N(c3ccc(C)c(C)c3)C2)cc1` (configuration not stated): -8.06% (inactive). The same measure, in the same setting: the same measure for `CCCCn1c(N)c(N(CCC(C)C)C(=O)CCCc2nc3ccccc3s2)c(=O)[nH]c1=O`: 0.96% (inactive); for `CCCSc1nc(O)c(C2OC(=O)c3c2ccc(OC)c3OC)c(=O)n1C` (configuration not stated): 4.42% (inactive); for `CCSc1nc(O)c(C2OC(=O)c3c2ccc(OC)c3OC)c(=O)n1-c1ccccc1` (configuration not stated): -0.81% (inactive).

Take `Cc1ccc(CNC(=O)Cn2c(=O)c3sccc3n(Cc3ccc([N+](=O)[O-])cc3)c2=O)cc1`: the inhibition is -4.46% (inactive).

Consider `COc1cc2c(cc1C1C(C#N)=C(N)OC3=C1C(=O)CC(C)(C)C3)OCO2` (configuration not stated), for which the inhibition is 2.7% (inactive). Still for that read-out and setting: under `COc1ccc(C(C(=O)NC(C)(C)C)N(C(=O)CNC(=O)c2cccs2)c2cccnc2)cc1OC` (configuration not stated) stands 0.81% (inactive). On to `CCOC(=O)C1CCN(c2c(NCCCN(CC)c3ccccc3)c(=O)c2=O)CC1`, for which the inhibition was -1.39% (inactive). The same measure, in the same setting: under `CCN(CCCNC(=O)C1CCN(S(=O)(=O)CC)CC1)c1ccccc1` stands 0% (inactive); under `N#Cc1c(NC(=O)C(=O)NCCCN2CCOCC2)sc2c1CCC2`, -10.5% (inactive); under `COc1ccc(C(c2c(C)n(C)n(-c3ccccc3)c2=O)c2c(C)n(C)n(-c3ccccc3)c2=O)c(OC)c1OC`, 4.27% (inactive). Still for that read-out and setting: under `COc1cccc(COC(=O)c2c(C)nn(-c3ccccc3)c2Cl)c1OC` stands -1.3% (inactive); under `O=C(CC1(CC(=O)N2CCOCC2)CCCC1)Nc1ccccc1`, 1.1% (inactive). Same read-out and setting: under `Cc1[nH]n(-c2ccccc2)c(=O)c1N=Nc1ccccc1C(=O)N1CCOCC1` stands -1.82% (inactive). In the case of `Cc1[nH]n(-c2ccccc2)c(=O)c1N=Nc1ccccc1O`, the inhibition is -2.22% (inactive). On to `Cc1[nH]n(-c2ccccc2)c(=O)c1C(c1ccccc1C(=O)O)c1c(C)[nH]n(-c2ccccc2)c1=O`, for which the inhibition is -2.59% (inactive). The same measure, in the same setting: the same measure for `Cc1c(C(c2cccc(O)c2)c2c(C)n(C)n(-c3ccccc3)c2=O)c(=O)n(-c2ccccc2)n1C`: 0.66% (inactive); for `Cc1c(C(c2ccc(C(=O)O)cc2)c2c(C)n(C)n(-c3ccccc3)c2=O)c(=O)n(-c2ccccc2)n1C`: -3.92% (inactive); for `Cc1[nH]n(-c2ccccc2)c(=O)c1C(C[N+](=O)[O-])c1ccc(F)cc1` (configuration not stated): 1.46% (inactive).

On to `Cc1ccc(C(C[N+](=O)[O-])c2c(C)[nH]n(-c3ccccc3)c2=O)cc1` (configuration not stated), for which the inhibition is 12.3% (inactive).

As for `Cc1c(C(c2ccc([N+](=O)[O-])cc2)c2c(C)n(C)n(-c3ccccc3)c2=O)c(=O)n(-c2ccccc2)n1C`, the inhibition is -2.74% (inactive). Same read-out and setting: the same measure for `COC(=O)[C@@H]1C[C@@]2(O)[C@H](O)[C@H](O)[C@H](O)C[C@H]2N1Cc1cccc2ccccc12`: -3.14% (inactive); for `Cc1nonc1CN(C)C(=O)CC1C(=O)NCCN1Cc1c(F)cccc1Cl` (configuration not stated): 0% (inactive). As to `Cc1ccc(OCc2cc(C(=O)N3CCCC(O)C3)no2)cn1` (configuration not stated), the inhibition is 3.18% (inactive). On to `COc1ccc(-c2cc(C(F)(F)F)nc(NCc3cccs3)n2)cc1`, for which the inhibition is -0.64% (inactive). Same read-out and setting: the same measure for `Cc1csc(NC(=O)c2ccc(COc3ccccc3)o2)n1`: -0.81% (inactive); for `COc1cccc(NC(=S)NC2CC3CCCC(C2)N3C2CCCC2)c1` (configuration not stated): -6.24% (inactive); for `CCCCCN(C(=O)CCC(=O)OCc1cccc(C(F)(F)F)c1)c1c(N)n(CCCC)c(=O)[nH]c1=O`: -5.15% (inactive). Same read-out and setting: the same measure for `Cc1[nH]n(-c2cccc([N+](=O)[O-])c2)c(=O)c1-c1ccccc1`: -10.7% (inactive); for `Cc1[nH][nH]c(=O)c1C(c1ccc(O)c([N+](=O)[O-])c1)c1c(C)[nH][nH]c1=O`: 5.19% (inactive); for `Cc1[nH]n(-c2ccccc2)c(=O)c1N=Nc1cccc([N+](=O)[O-])c1`: -3.97% (inactive). The same measure, in the same setting: under `O=c1c2cc([N+](=O)[O-])cc([N+](=O)[O-])c2[nH]n1-c1ccccc1` stands 22.2% (inactive). On to `COc1ccc(-n2c3c(cc(C(=O)NC4CCSC4=O)c2=O)C(=O)CC(C)(C)C3)cc1` (configuration not stated), for which the inhibition was 3.46% (inactive). For the compound `CC1(C)CC(=O)C=C(c2ccc3ccccc3c2)C1`, the inhibition is 6.35% (inactive).

Take `CC1CCCN(CCC(=O)Nc2ccc3c(c2)CCC3)C1` (configuration not stated): the inhibition was -0.41% (inactive).

Broadly, the inhibition is the drop in the measured response relative to a control, in per cent.

(Values after PubChem BioAssay AID588689 (Southern Research Specialized Biocontainment Screening …, 2011).)
